Assay results from publication PMC10812921, “Transcriptional Coactivator BOB1 (OBF1, OCA-B) Modulates the Specificity of DNA Recognition by the POU-Domain Factors OCT1 and OCT2 in a Monomeric Configuration”.

Assays:
[1] = biological target: POU1 (OCT1 POU domain) (human, UniProt P14859 260-458); assay: EMSA-SELEX-seq; no BOB1; 20 mM Tris-HCl pH 7.6, 140 mM NaCl, 10% glycerol, 0.5 mM EDTA, 0.05% Triton X-100, 0.1 mg/mL BSA, 0.1 mg/mL poly(dI-dC), 5 mM DTT, room temperature, 20 min; high values mean tight binding; conditions: protein: recombinant; dsDNA, one strand shown
Summary of the method: (§1)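 Tagged POU-domain proteins were expressed in E. coli BL21, purified under denaturing conditions and renatured. Then 30 ng was mixed with 300 ng of a PCR-amplified double-stranded random 35-nt library, with or without 28 ng coactivator protein, in 20 μL Tris–HCl pH 7.6 binding buffer for 20 min at RT. Complex bands were cut from native 6% PAGE, eluted and PCR-amplified over four rounds, then Illumina-sequenced. Binding preference is the percentage of sequenced 8-mers matching a motif pattern.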

[2] = biological target: T1, POU2 (OCT2 POU domain) (human, UniProt P09086 175-386); assay: as above; conditions: protein: recombinant; dsDNA, one strand shown
T1 sequence: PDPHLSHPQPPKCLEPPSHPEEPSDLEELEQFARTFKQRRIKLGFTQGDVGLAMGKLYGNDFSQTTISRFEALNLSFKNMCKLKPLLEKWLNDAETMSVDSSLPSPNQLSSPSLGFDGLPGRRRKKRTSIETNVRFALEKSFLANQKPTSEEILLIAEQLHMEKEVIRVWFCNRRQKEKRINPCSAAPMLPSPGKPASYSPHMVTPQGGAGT
Summary of the method: as §1

[3] = biological target: POU1 (OCT1 POU domain);BOB1 (OBF1, OCA-B) (human;human, UniProt P14859;Q16633 260-458;1-256, |); assay: EMSA-SELEX-seq; with BOB1 (ternary complex band); 20 mM Tris-HCl pH 7.6, 140 mM NaCl, 10% glycerol, 0.5 mM EDTA, 0.05% Triton X-100, 0.1 mg/mL BSA, 0.1 mg/mL poly(dI-dC), 5 mM DTT, room temperature, 20 min; high values mean tight binding; conditions: protein: recombinant;recombinant; copies: 1;1; dsDNA, one strand shown
Summary of the method: as §1

[4] = biological target: T2, POU2 (OCT2 POU domain);BOB1 (OBF1, OCA-B) (human;human, UniProt P09086;Q16633 175-386;1-256, |); assay: as above; conditions: protein: recombinant;recombinant; copies: 1;1; dsDNA, one strand shown
T2 sequence 1: T1 sequence
T2 sequence 2: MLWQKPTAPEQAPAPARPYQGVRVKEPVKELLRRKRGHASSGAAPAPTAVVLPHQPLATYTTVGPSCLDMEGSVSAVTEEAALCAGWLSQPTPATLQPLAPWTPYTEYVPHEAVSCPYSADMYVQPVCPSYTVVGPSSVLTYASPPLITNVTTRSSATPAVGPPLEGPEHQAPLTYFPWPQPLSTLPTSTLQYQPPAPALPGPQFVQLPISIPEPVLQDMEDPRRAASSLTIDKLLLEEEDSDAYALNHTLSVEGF
Summary of the method: as §1

Sequence of POU1 (OCT1 POU domain) (P14859 260-458): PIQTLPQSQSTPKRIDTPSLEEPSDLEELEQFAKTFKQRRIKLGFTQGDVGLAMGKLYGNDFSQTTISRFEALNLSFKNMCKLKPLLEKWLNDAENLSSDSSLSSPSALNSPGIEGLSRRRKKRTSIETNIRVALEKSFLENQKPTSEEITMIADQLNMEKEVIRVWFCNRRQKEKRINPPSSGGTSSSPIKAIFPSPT

| Sequence | binding signal [1] | binding signal [2] | binding signal [3] | binding signal [4] |
| --- | --- | --- | --- | --- |
| AGATCAAC | 0.0175 % of ANNNNAAN 8-mers | 0.0207 % of ANNNNAAN 8-mers | 0.0211 % of ANNNNAAN 8-mers | 0.0338 % of ANNNNAAN 8-mers |
| AGGGCAAT | 0.0442 % of ANNNNAAN 8-mers | 0.0558 % of ANNNNAAN 8-mers | 0.0457 % of ANNNNAAN 8-mers | 0.0611 % of ANNNNAAN 8-mers |
| AGAACAAT | 0.0378 % of ANNNNAAN 8-mers | 0.0414 % of ANNNNAAN 8-mers | 0.0293 % of ANNNNAAN 8-mers | 0.038 % of ANNNNAAN 8-mers |
| AAGATAAC | 0.0248 % of ANNNNAAN 8-mers | 0.0334 % of ANNNNAAN 8-mers | 0.0285 % of ANNNNAAN 8-mers | 0.0388 % of ANNNNAAN 8-mers |
| AAATCAAC | 0.0759 % of ANNNNAAN 8-mers | 0.0921 % of ANNNNAAN 8-mers | 0.096 % of ANNNNAAN 8-mers | 0.0916 % of ANNNNAAN 8-mers |
| ACGGTAAT | 0.0984 % of ANNNNAAN 8-mers | 0.143 % of ANNNNAAN 8-mers | 0.0741 % of ANNNNAAN 8-mers | 0.109 % of ANNNNAAN 8-mers |
| AGCCGAAC | 0.0133 % of ANNNNAAN 8-mers | 0.0161 % of ANNNNAAN 8-mers | 0.016 % of ANNNNAAN 8-mers | 0.014 % of ANNNNAAN 8-mers |
| ATTCCAAT | 0.0767 % of ANNNNAAN 8-mers | 0.11 % of ANNNNAAN 8-mers | 0.057 % of ANNNNAAN 8-mers | 0.0751 % of ANNNNAAN 8-mers |
| ACCCCAAT | 0.0145 % of ANNNNAAN 8-mers | 0.0167 % of ANNNNAAN 8-mers | 0.0172 % of ANNNNAAN 8-mers | 0.019 % of ANNNNAAN 8-mers |
| ACCCGAAG | 0.0126 % of ANNNNAAN 8-mers | 0.0109 % of ANNNNAAN 8-mers | 0.0129 % of ANNNNAAN 8-mers | 0.0132 % of ANNNNAAN 8-mers |
| AATGTAAC | 0.0591 % of ANNNNAAN 8-mers | 0.0639 % of ANNNNAAN 8-mers | 0.046 % of ANNNNAAN 8-mers | 0.0545 % of ANNNNAAN 8-mers |
| ACTGGAAT | 0.074 % of ANNNNAAN 8-mers | 0.0765 % of ANNNNAAN 8-mers | 0.0558 % of ANNNNAAN 8-mers | 0.0817 % of ANNNNAAN 8-mers |
| ATTCAAAG | 0.281 % of ANNNNAAN 8-mers | 0.201 % of ANNNNAAN 8-mers | 0.314 % of ANNNNAAN 8-mers | 0.242 % of ANNNNAAN 8-mers |
| AGGGCAAG | 0.0294 % of ANNNNAAN 8-mers | 0.0322 % of ANNNNAAN 8-mers | 0.0332 % of ANNNNAAN 8-mers | 0.0363 % of ANNNNAAN 8-mers |
| ATGGTAAA | 0.182 % of ANNNNAAN 8-mers | 0.191 % of ANNNNAAN 8-mers | 0.105 % of ANNNNAAN 8-mers | 0.106 % of ANNNNAAN 8-mers |
| AAGCGAAC | 0.0221 % of ANNNNAAN 8-mers | 0.0178 % of ANNNNAAN 8-mers | 0.0176 % of ANNNNAAN 8-mers | 0.0231 % of ANNNNAAN 8-mers |

| Sequence | binding signal [1] | binding signal [2] | binding signal [3] | binding signal [4] |
| --- | --- | --- | --- | --- |
| ATCAAAAA | 0.061 % of ANNNNAAN 8-mers | 0.0702 % of ANNNNAAN 8-mers | 0.0851 % of ANNNNAAN 8-mers | 0.0636 % of ANNNNAAN 8-mers |
| ACTCTAAG | 0.0214 % of ANNNNAAN 8-mers | 0.0224 % of ANNNNAAN 8-mers | 0.0258 % of ANNNNAAN 8-mers | 0.0206 % of ANNNNAAN 8-mers |
| AGCAGAAT | 0.0435 % of ANNNNAAN 8-mers | 0.0621 % of ANNNNAAN 8-mers | 0.0511 % of ANNNNAAN 8-mers | 0.0561 % of ANNNNAAN 8-mers |
| ACGAGAAA | 0.0381 % of ANNNNAAN 8-mers | 0.0437 % of ANNNNAAN 8-mers | 0.0355 % of ANNNNAAN 8-mers | 0.038 % of ANNNNAAN 8-mers |
| ATAAAAAA | 0.0995 % of ANNNNAAN 8-mers | 0.1 % of ANNNNAAN 8-mers | 0.0823 % of ANNNNAAN 8-mers | 0.0801 % of ANNNNAAN 8-mers |
| AGGATAAC | 0.0263 % of ANNNNAAN 8-mers | 0.0437 % of ANNNNAAN 8-mers | 0.0293 % of ANNNNAAN 8-mers | 0.0355 % of ANNNNAAN 8-mers |
| AACGCAAA | 0.147 % of ANNNNAAN 8-mers | 0.0978 % of ANNNNAAN 8-mers | 0.266 % of ANNNNAAN 8-mers | 0.229 % of ANNNNAAN 8-mers |
| ATCTAAAT | 0.172 % of ANNNNAAN 8-mers | 0.227 % of ANNNNAAN 8-mers | 0.123 % of ANNNNAAN 8-mers | 0.123 % of ANNNNAAN 8-mers |
| AAGACAAG | 0.0259 % of ANNNNAAN 8-mers | 0.0305 % of ANNNNAAN 8-mers | 0.0261 % of ANNNNAAN 8-mers | 0.0281 % of ANNNNAAN 8-mers |
| ACCTAAAA | 0.021 % of ANNNNAAN 8-mers | 0.0311 % of ANNNNAAN 8-mers | 0.0254 % of ANNNNAAN 8-mers | 0.0157 % of ANNNNAAN 8-mers |
| AACACAAT | 0.0351 % of ANNNNAAN 8-mers | 0.0351 % of ANNNNAAN 8-mers | 0.0293 % of ANNNNAAN 8-mers | 0.0421 % of ANNNNAAN 8-mers |
| ACAAAAAC | 0.0488 % of ANNNNAAN 8-mers | 0.0397 % of ANNNNAAN 8-mers | 0.0706 % of ANNNNAAN 8-mers | 0.0405 % of ANNNNAAN 8-mers |
| AACGAAAA | 0.0522 % of ANNNNAAN 8-mers | 0.0529 % of ANNNNAAN 8-mers | 0.0597 % of ANNNNAAN 8-mers | 0.0462 % of ANNNNAAN 8-mers |
| AACGTAAA | 0.0816 % of ANNNNAAN 8-mers | 0.0639 % of ANNNNAAN 8-mers | 0.0843 % of ANNNNAAN 8-mers | 0.0578 % of ANNNNAAN 8-mers |
| ATTGCAAA | 0.202 % of ANNNNAAN 8-mers | 0.167 % of ANNNNAAN 8-mers | 0.322 % of ANNNNAAN 8-mers | 0.324 % of ANNNNAAN 8-mers |
| AATTAAAT | 0.333 % of ANNNNAAN 8-mers | 0.39 % of ANNNNAAN 8-mers | 0.19 % of ANNNNAAN 8-mers | 0.173 % of ANNNNAAN 8-mers |
